In PubChem BioAssay AID1159580 (chemical genetic matrix, 2015):
The campaign covered roughly 5,500 compounds. About 2,000 (36%) were called active. Roughly 18% stayed inconclusive and do not appear here. No stated cut-off is given here; in the data, active means normalized growth mostly below about 0.91 (no sharp cut-off); inconclusive means no clear call, values can overlap the other calls; inactive means mostly above about 0.92. The list shows a part of the results.

Test: chemical genetic growth profiling, strain panel (AID 1159580);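 further: tested at 20 µM; growth read once vehicle control cultures reached saturation at 30 °C; 1 = growth at the plate median or of vehicle wells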
Settings: S. cerevisiae deletion strains, growth OD

Measured: normalized growth

CN1CCC23CCCC[C@H]2C1Cc1ccc(O)cc13 (stereo partly drawn)
inactive: locus YAL040C, strain CLN3, stronger effect = lower value 1.01 | locus YCL061C, strain MRC1 (second series), stronger effect = lower value 1 | locus YDR363W, strain ESC2, stronger effect = lower value 1.03 | locus YER002W, strain NOP16, stronger effect = lower value 0.998 | locus YGR229C, strain SMI1, stronger effect = lower value 1.04 | locus YJR075W, strain HOC1, stronger effect = lower value 1.01 | locus YNL153C, strain GIM3, stronger effect = lower value 1.02 | locus YNL175C, strain NOP13, stronger effect = lower value 1.01 | locus YNL197C, strain WHI3, stronger effect = lower value 1.05 | locus YNL224C, strain SQS1, stronger effect = lower value 1.01 | locus YNL322C, strain KRE1, stronger effect = lower value 1.02 | locus YOR083W, strain WHI5 (second series), stronger effect = lower value 0.989 | locus YPL055C, strain LGE1, stronger effect = lower value 0.998
